HepG2 tox-1 – HepG2 cytotoxicity, counter-screen for TGF-b inhibitors. actives 0.76% (n = 410,000). HepG2 CAGA-GFP viability, ATP luminescence, 18 h. Potency, µM (doses to about 46.1 µM), for the others: at the top dose activity change, negative = cytotoxicity, most hits filed as cytotoxic; note: potency is the fitted concentration of half-maximal effect
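HepG2 CAGA-GFP cells (1000/well, DMEM with 1% FBS) received compound, then TGF-beta at 500 pg/mL final, and were incubated 18 hours at 37 degrees C. Viability was read by CellTiter-Glo luminescence. Media-only wells were set as complete cell-killing and DMSO as no toxicity.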
ATXN2 expr inh – reduces ATXN2 reporter expression in HEK-293 cells; HEK-293 ATXN2-luciferase reporter, luminescence, 24 h; Potency, µM (doses to about 57 µM), for the others: at the highest dose activity change, negative = inhibition, actives largely listed as inhibitors; actives 0.72% (n = 360,000); note: potency is the fitted concentration of half-maximal effect; % is set by controls: 0 for no effect and ±100 for the full control effect; nearly all actives have a fitted effect of over 55% in size
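qHTS (up to 57 uM final) was run with 24 h compound exposure of reporter cells at 37 °C. Each well was multiplexed: SteadyGlo luminescence measured ATXN2-luciferase expression after a fluorogenic Gly-Phe-AFC viability readout (25 uM final).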
CtBP-E1A inh – CtBP/E1A binding inhibition; actives 0.49% (n = 340,000); AlphaScreen GST-E1A/His-CtBP binding, 1536-well; hits give low values; activity change, % (concentration not given with the values); in the data active = activity change below about -65%; inconclusive = mostly about -30% to -63%; note: % is set by controls: 0 for no effect and ±100 for the full control effect
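In 5 uL wells, 23 nL compound meets equimolar GST-E1A and His-CtBP (5X stock 125 nM each) for 2 h, 37 °C. Beads (5X, 50 ug/mL) then 1 h, 37 °C, dark.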
Six1-Eya2 blk – Six1/Eya2 interaction inhibition; Q15475+O00167; AlphaScreen GST-Six1/His-Eya2 binding, biochemical; hits give low values; activity change, % (concentration not given with the values); actives 0.56% (n = 360,000); in the data active = activity change below about -65%; inconclusive = mostly about -30% to -63%; note: % is set by controls: 0 for no effect and ±100 for the full control effect
Target sequence (O00167 whole entry, looked up): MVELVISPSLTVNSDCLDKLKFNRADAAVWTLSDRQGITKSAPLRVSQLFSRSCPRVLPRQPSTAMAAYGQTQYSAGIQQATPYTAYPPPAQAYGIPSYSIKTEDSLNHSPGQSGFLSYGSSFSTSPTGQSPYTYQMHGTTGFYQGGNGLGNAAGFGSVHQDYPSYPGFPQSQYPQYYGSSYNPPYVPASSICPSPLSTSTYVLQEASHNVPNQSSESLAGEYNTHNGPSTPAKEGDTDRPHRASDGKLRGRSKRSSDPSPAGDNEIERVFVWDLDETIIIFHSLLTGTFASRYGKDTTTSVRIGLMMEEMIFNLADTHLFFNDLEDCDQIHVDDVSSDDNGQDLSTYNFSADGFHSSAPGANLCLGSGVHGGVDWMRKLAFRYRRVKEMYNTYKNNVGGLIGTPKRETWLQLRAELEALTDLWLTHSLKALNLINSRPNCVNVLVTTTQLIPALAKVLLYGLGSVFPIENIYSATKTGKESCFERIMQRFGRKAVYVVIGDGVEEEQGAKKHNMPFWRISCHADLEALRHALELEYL
Target sequence (Q15475 whole entry, looked up): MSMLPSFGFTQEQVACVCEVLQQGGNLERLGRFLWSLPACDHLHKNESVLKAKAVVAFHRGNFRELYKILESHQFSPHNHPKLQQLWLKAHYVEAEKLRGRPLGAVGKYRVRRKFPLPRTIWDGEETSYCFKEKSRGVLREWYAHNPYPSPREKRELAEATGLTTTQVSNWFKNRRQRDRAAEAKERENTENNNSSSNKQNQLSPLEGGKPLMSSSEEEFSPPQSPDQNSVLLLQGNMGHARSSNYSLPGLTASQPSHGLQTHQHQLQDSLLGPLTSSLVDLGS
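GST-Six1 + His-Eya2 (5X stock: 250/500 nM); Tris pH 8.0, 300 mM NaCl, 0.05% BSA, 0.02% Tween 20; GSH donor/Ni acceptor beads; 1 h 37 °C dark; AlphaScreen readout.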
S2 tox – reduces viability in counter-screen for ATXN expression inhibitors; S2 cells (HEK-293 line with an ATXN2-luciferase reporter) viability, CellTiter-Fluor protease fluorescence, 24 h; Potency, µM (titrated, usually from 56.7 µM), hits mostly cytotoxic; actives 0.49% (n = 400,000); AID 651635; note: potency is the fitted concentration of half-maximal effect; nearly all actives have a fitted effect of over 40% in size
TGFb SMAD3 inh – blocks TGF-b signaling. HepG2 CAGA-GFP TGF-b/SMAD3 reporter, GFP fluorescence, 18 h; TGF-beta stimulated, 500 pg/mL final. Potency, µM (doses to about 46.1 µM), without a hit: at the top dose activity, negative = inhibition, most hits filed as inhibitors. actives 1.2% (n = 410,000); note: potency is the fitted concentration of half-maximal effect; % is set by controls: 0 for no effect and ±100 for the full control effect; nearly all actives have a fitted effect of over 65% in size
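Per well, imaged GFP fluorescence of HEPG2 CAGA-GFP cells gives the signal; cells get compound, then TGF-beta (500 pg/mL final), 18 h at 37 degrees C; %Activity versus -TGF-beta and +DMSO controls.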
TGFb CAGA inh – TGF-b pathway inhibition, cherry-pick retest; AID 720534; actives 63% (n = 1,600); Potency, µM (top dose mostly 46.1 µM), without a hit: at the highest dose activity, negative = inhibition, usual class: inhibitors; HepG2 CAGA-GFP TGF-b reporter, GFP fluorescence, 18 h; cells stimulated with TGF-beta, 500 pg/mL; shares compounds with TGFb SMAD3 inh; note: potency is the fitted concentration of half-maximal effect; % is set by controls: 0 for no effect and ±100 for the full control effect; nearly all actives have a fitted effect of over 65% in size
HepG2 tox-2 – counter-screen for TGF-b inhibitors: cytotoxicity in HepG2 cells. shares compounds with TGFb SMAD3 inh. HepG2 CAGA-GFP viability, ATP luminescence, 18 h; cells stimulated with TGF-beta, 500 pg/mL. Potency, µM (titrated, usually from 46.1 µM), for inactives: at the highest dose activity, negative = cytotoxicity, most hits filed as inhibitors. actives 27% (n = 1,600). AID 720535; note: potency is the fitted concentration of half-maximal effect; % is set by controls: 0 for no effect and ±100 for the full control effect; nearly all actives have a fitted effect of over 70% in size
TGFb CCL64 inh – TGF-b inhibition, CCL64 orthogonal assay; shares compounds with TGFb SMAD3 inh; CCL64 CAGA-GFP reporter, TGF-b stimulated, GFP fluorescence, 18 h; Potency, µM (highest dose often 46.1 µM), without a hit: at the top dose activity, negative = inhibition, most hits filed as inhibitors; actives 41% (n = 1,600); note: potency is the fitted concentration of half-maximal effect; nearly all actives have a fitted effect of over 65% in size
TGFb COP inh – validation of TGF-b inhibitors in HepG2 COP promoter reporter; Potency, µM (titrated, usually from 46.1 µM), for the others: top-dose activity, negative = inhibition, hits mostly inhibitors; actives 3% (n = 1,600); AID 720537; shares compounds with TGFb SMAD3 inh; HepG2 COP-GFP TGF-b reporter, GFP fluorescence, 18 h; cells stimulated by added recombinant TGF-beta; note: potency is the fitted concentration of half-maximal effect; nearly all actives have a fitted effect of over 70% in size
* marks the source's active call; other numbers are inactive results; i = inactive; ? = inconclusive; . = no result given. Compounds with a hit are over-represented: about 2.8% of the library has one in this group of screens. Unless noted, calls come from the whole dose curve; as a rule, active = well fitted curve in the direction sought with a large enough effect; inconclusive = small, poorly fitted or top-dose-only effect, or another doubt; inactive = no such curve, though single readings can be large; an effect the other way counts as inactive or inconclusive.

SMILES	HepG2 tox-1	ATXN2 expr inh	CtBP-E1A inh	Six1-Eya2 blk	S2 tox	TGFb SMAD3 inh	TGFb CAGA inh	HepG2 tox-2	TGFb CCL64 inh	TGFb COP inh
O=[N+]([O-])c1ccc(Nc2nc(NCCN3CCOCC3)nc(Nc3ccc(I)cc3)n2)cc1	-44%	.	.	.	.	6%	.	.	.	.
CCOC(=O)c1c(NC(=O)CN2CCCCC2)sc2c1CCN(C(=O)OCC)C2	-9%	-29%	2	-12	?	11µM*	13µM*	?	18µM*	26%
CN1CCN(CCCNC(=O)c2ccc(/C=C3\Sc4ccccc4N(Cc4ccc(F)cc4)C3=O)cc2)CC1	-132%	.	.	-11	?	?	.	.	.	.
O=C(NCC1Cc2cc(-c3cncnc3)cc(Cl)c2O1)c1cccc(Cn2cccn2)c1 (stereo not drawn)	.	.	.	.	i	.	.	.	.	.
Nc1ncnc2c(C3OC(CO)C(O)C3O)scc12 (stereo not drawn)	-86%	?	-2	0	?	-122%	0.016µM*	0.073µM*	0.92µM*	42%
CCC1CCCCN1S(=O)(=O)c1ccc(NC(=O)c2nc(S(C)(=O)=O)ncc2Cl)cc1 (stereo not drawn)	4µM*	16µM*	-2	-10	13µM*	4.5µM*	3.7µM*	6.5µM*	2.1µM*	9.2µM*
C[C@]12c3[nH]c4cc(-c5ccco5)ccc4c3CCN1C(=O)[C@@H](CC(=O)NCCC1=CCCCC1)C[C@@H]2C(=O)N1CCOCC1	3%	0%	-14	-16	?	11µM*	?	?	?	50%
CCOc1ccc(NC(=O)CC(NCc2ccccn2)C(=O)O)cc1 (stereo not drawn)	1%	-18%	-92*	-90*	i	4%	.	.	.	.
COc1ccc(NS(=O)(=O)c2cccc(NC(=O)CCC(=O)c3ccc(Cl)cc3)c2)cc1	-23%	-15%	6	-1	?	10µM*	16µM*	?	?	46%
Cc1ccc2c(CNCc3cccs3)c(C(=O)O)n(Cc3ccc(F)cc3)c2c1	-50%	-20%	.	.	?	?	.	.	.	.
O=C(C=Cc1ccccc1)Nc1ccccc1	-23%	61%	-5	1	i	12%	.	.	.	.
O=C(Nc1cccc(Cl)c1)c1ccc(F)c(S(=O)(=O)NCc2cccs2)c1	-31%	?	-16	-11	i	10µM*	?	?	?	11%
CCCC[C@H]1C2=C3[C@@H](CC(C(=O)OC)=C[C@@H](C(=O)OC)[C@H]3C(C)(C)C2=O)n2c(=O)n(C)c(=O)n21	-49%	.	.	.	.	-3%	.	.	.	.
N#CC(c1ccc(Cl)cc1)c1ccc2c(C(F)(F)F)cc(C(F)(F)F)nc2n1 (stereo not drawn)	-38%	0.71µM*	?	?	2µM*	3.5µM*	5.2µM*	6.5µM*	1.5µM*	103%
CN(Cc1ccccc1F)c1nc(-c2cccnc2)nc2ccccc12	-2%	-16%	0	?	i	-18%	.	.	.	.
O=C1OCCN1C(=O)[C@H]1[C@H](c2ccccc2)C(c2cccc(Cl)c2)=NN1c1ccc(Br)cc1	-15%	-1%	52	66	.	?	?	-17%	23%	3%
COc1ccc(Br)cc1CNC(=O)CN1CCSc2ccccc21	-40%	?	.	.	?	?	.	.	.	.
Cc1ccc(C(=O)C2CCN(CC(=O)Nc3nc(C)cs3)CC2)cc1	-1%	-15%	19	-11	i	?	18µM*	-13%	5%	0%
O=C(NCc1ccc2c(c1)OCO2)c1cc([N+](=O)[O-])ccc1N1CCCCC1	-1%	-17%	-7	-18	?	?	?	-5%	?	4%
CCOc1ccc(-c2cc(C(=O)NCCCn3ccnc3)c3ccccc3n2)cc1	-15%	-10%	0	-1	?	-1%	.	.	.	.
Cc1ccc(NCCC(=O)c2cccc([N+](=O)[O-])c2)cc1	-73%	10%	?	?	i	10µM*	23µM*	?	?	19%
Cc1nc(CN2CCN(C(=O)CC3(c4ccccc4Cl)CC(=O)N(C)C3=O)CC2)cs1 (stereo not drawn)	.	.	.	.	i	.	.	.	.	.
CCOc1ccc(CCN2C(=S)N([C@@H](Cc3ccc(O)cc3)CN3CCC[C@@H]3CN3C(=S)NC[C@@H]3CC(C)C)C[C@@H]2CC(C)C)cc1	-10%	?	?	-1	?	4.5µM*	?	-19%	16µM*	21%
COc1ccccc1-c1cc(C(F)(F)F)nc(S(=O)(=O)CCCC(=O)N2CCOCC2)n1	-126%	?	2	-4	18µM*	2.2µM*	1.8µM*	21µM*	4.1µM*	?
COc1ccc(-c2nc3ncccc3n2O)cc1	14µM*	26%	-21	6	i	-4%	.	.	.	.

From PubChem BioAssay
